Assay results published in paper PMC12136788.
Residue numbers refer to the chain shown, from its start. Whole data set: some 24,000 sequences, median “enrichment r” near 0.99, cut for the highest 2% near 3.7. This is one part of a sample in which the highest values are shown more often than they occur.

T1: UNK ZnF1-3 (human, UniProt Q9C0B0 31-174)
T1 sequence: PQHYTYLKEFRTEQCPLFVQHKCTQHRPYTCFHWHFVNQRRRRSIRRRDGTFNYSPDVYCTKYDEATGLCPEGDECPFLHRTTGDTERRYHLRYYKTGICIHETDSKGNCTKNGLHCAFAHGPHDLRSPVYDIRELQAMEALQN

B1: 83126405_83126525_1642_CDS_ENSMUSG00000058881_ENSMUST00000071233|mouse|control|control (ssRNA)
RNA: GGGAGUUCUACAGUCCGACGAUCCCGGGGAUCAAGGUGGCCAGAAAGCAUGGGGUCCCCAGGUACACUGGCCCUCUUCCUCGGGGGAGCUUGGGUAGCCGGAGCAUCCUGUUCACGCUUGCGUUUUUCCUGGCUCACCAGUAUCAACAGAGGAUUGAGCAUCA
B2: chr7:54825262:54825263:-_ENSG00000132432_ENST00000352861|hu_hu|hu_hu_hu_mus_False|18_38 (ssRNA)
RNA: GGGAGUUCUACAGUCCGACGAUCCUGCCGGCUGGGCUCCACAAACUGCAUUACCUGAUCCAUGUUUGUUGGAUGGCGGAUUGAGAGCGUAGAGACAACGUAGCACUGAGAGAACCGGAUGGAGGCCAACCGGAAGCUGGCAACCAACAGAGGAUUGAGCAUCA
B3: chr2:42543136:42543137:+_ENSG00000143924_ENST00000318522|hu_mus|FALSE|FALSE (ssRNA)
RNA: GGGAGUUCUACAGUCCGACGAUCAUCUACUGAGUAGCGCAUCACAGACAGCUGCUCAUUGCCAUCCGUGUGGAUUGACACCAGAUCUCUUGUUUCUGCAUCCAGAACAAACCACCUGCCUGAGUGCGUUCCAAUGGCUACCACCAACAGAGGAUUGAGCAUCA
B4: chr19:8913615:8913616:-_ENSMUSG00000071658_ENSMUST00000096259|mus_hu|mus_mus_mus_hu_False|48_78 (ssRNA)
RNA: GGGAGUUCUACAGUCCGACGAUCAGGGUACCAAAACCUUCUGCCUGAAAUGGGUGCCCCACCCUGCAGGGAGUUGCAGCUGAAAGUAUCCGUAGCAGAAGCAGUGACUAUACGAAAGGAGGCCCCUGGGGAGGGCCAGGCCAGCAACAGAGGAUUGAGCAUCA
B5: chr12:8945443:8945444:+_ENSMUSG00000020585_ENSMUST00000020909|mus_mus|motif|central (ssRNA)
RNA: GGGAGUUCUACAGUCCGACGAUCUGGAAACGUACAAAUGAGAAGCAUGCAACCAUCAUCUUCCACAGUCAAGUCAAACUGCGGUUUCUCUCUCUCUCCUGUUUCAUAGAGCUGGAAACUGCAGGUGUUAUACCCAACCUAUUCCAACAGAGGAUUGAGCAUCA
B6: 117863777_117864697_1263_CDS_ENSMUSG00000017715_ENSMUST00000132676|mouse|control|control (ssRNA)
RNA: GGGAGUUCUACAGUCCGACGAUCGCGGUCCUGGCGGUUGGUGAAGUAUGAGUCACUCAGGUUUGCACCACUCAGGAUGACGUUGUUGUCAAAGAGGUACACCUUGAUGUGCUGGAGGCCGAUGGUCUCAUUGAAGCGCUCAGGCAACAGAGGAUUGAGCAUCA
B7: chr15:43699750:43699751:-_ENSG00000067369_ENST00000382044|hu_hu|motif|central (ssRNA)
RNA: GGGAGUUCUACAGUCCGACGAUCACACUUCAGCACCGAGGCUGGGCAUGAGGGGUCCGUCACCACCACAUCAAAUACCCCGGAAGCAAUAUCUUUGUUAUGGGCACUUGAAUGGUGCUGCUUCACAGAGGCUGCACCACCAGUCAACAGAGGAUUGAGCAUCA
B8: chr10:127876205:127876206:+_ENSMUSG00000025373_ENSMUST00000096386|mus_mus|FALSE|FALSE (ssRNA)
RNA: GGGAGUUCUACAGUCCGACGAUCGGGGCCACCGAGGCAACACAGACACCCUCUUGAGGCAGUGCCGUUCUGGAUCAGCAGAGCCAGACAGCAGCUUCCUGCUGAGUGUACGAACACCAGUGCUCUCACGCCCACCCCUUCCUUCAACAGAGGAUUGAGCAUCA
B9: 66332798_66333947_12362_CDS_ENSMUSG00000038664_ENSMUST00000042824|mouse|control|control (ssRNA)
RNA: GGGAGUUCUACAGUCCGACGAUCUUCACCACUUUCUGUCAAGGCCAUUGAGUGCCCAUCUGAGCCACAGGAAGUCACCAGCUGGGUCACCACAAAACCUUGUAGGGCUGAAAUCACAGUCAGCACAUGAAGGUCGUCUGAAUUCAACAGAGGAUUGAGCAUCA
B10: chr6:41757443:41757444:+_ENSG00000214736_ENST00000398881|hu_mus|hu_hu_hu_mus_False|28_28 (ssRNA)
RNA: GGGAGUUCUACAGUCCGACGAUCGAACCGUGCAGAGGCAACAUCUCAGCCGACACUGGGGGAUGGGGGGGCAGUGGGGGGGGGUUCAGGCAAGGAGAGGGAGUCAACCCAUCUGAACACUCAGGUAGGAUCUUGUGGUCACAGCAACAGAGGAUUGAGCAUCA
B11: chr6:41757443:41757444:+_ENSG00000214736_ENST00000398881|hu_mus|hu_hu_hu_mus_False|28_38 (ssRNA)
RNA: B10 RNA with G98A, G100A, G102A, U103A, C104G, A105U, A106G
B12: 53565353_53565853_12282_CDS_ENSG00000086758_ENST00000262854|human|control|control (ssRNA)
RNA: GGGAGUUCUACAGUCCGACGAUCCCCAUCAGCAAGGUGGGUCGUGGACUGCCGUAGGAUCUGGUUUAACACAGUGCGGUGAGUCUCUGCAAAGCGAAGGAACUUCUGUGUGUCAGGGGGCAGGCUUGAGGAGAUGUGCAUAGACAACAGAGGAUUGAGCAUCA
B13: chr7:133639990:133639991:-_ENSMUSG00000032637_ENSMUST00000167759|mus_hu|FALSE|FALSE (ssRNA)
RNA: GGGAGUUCUACAGUCCGACGAUCGGUAGAGAGUUCUUUUACAUCUGUGGGGGCCAGGGAGAUCUUUGGAGAAGCUGGAGAAAUGGAGCCCACUCCAGGAUCUGAGACUGAUGAGGUCACAGGGAUGGAGGCUGAAGAGGUUGGCAACAGAGGAUUGAGCAUCA
B14: chr6:41757443:41757444:+_ENSG00000214736_ENST00000398881|hu_mus|hu_hu_hu_mus_False|58_58 (ssRNA)
RNA: GGGAGUUCUACAGUCCGACGAUCGAACCGUGCAGAGGCAACAUCUCAGCCGACACUGGGGGAUGGGGGGGCAGUGGGAAACUAGGCAGGCAAGGAGAGGGAGUCAACUUCAGCUGCCACUCAGGUAGGAUCUUGUGGUCACAGCAACAGAGGAUUGAGCAUCA
B15: chr6:41757443:41757444:+_ENSG00000214736_ENST00000398881|hu_mus|hu_hu_hu_mus_False|1_68 (ssRNA)
RNA: GGGAGUUCUACAGUCCGACGAUCGAACCGUGCAGAGGCAACAUCUCAGCCGACACUGGGGGAUGGGGGAACAAAAGGGGGGGGUUCAGGCAAGGAGAGGGAGUCAACUUCAGCUGCCACUCAGGUAGGAUCUUGUGGGGCACACAACAGAGGAUUGAGCAUCA
B16: chr10:77750680:77750681:-_ENSMUSG00000001211_ENSMUST00000139282|mus_hu|FALSE|FALSE (ssRNA)
RNA: GGGAGUUCUACAGUCCGACGAUCGCGGCGGUAGAGCUGCUUGCUGACCGGCCAGAGCGCCAGCGUGCACAGCUGGACGAAGUUGAUGACCAGACCACUCACCACGAAGACAAAGCCGACCAGCAGGUGCAGCACGAACUGGGUCAACAGAGGAUUGAGCAUCA
B17: chr6:41757443:41757444:+_ENSG00000214736_ENST00000398881|hu_mus|hu_hu_hu_mus_False|18_28 (ssRNA)
RNA: B10 RNA with C117U, A118C, C119A, U120A, C121A, A122C, G123U, G124U, U125C
B18: chr6:41757443:41757444:+_ENSG00000214736_ENST00000398881|hu_mus|hu_hu_hu_mus_False|1_38 (ssRNA)
RNA: GGGAGUUCUACAGUCCGACGAUCGAACCGUGCAGAGGCAACAUCUCAGCCGACACUGGGGGAUGGGGGGGCAGUGGGGGGGGGUUCAGGCAAGGAGAAGAAAAGUGCUUCAGCUGCCACUCAGGUAGGAUCUUGUGGGGCACACAACAGAGGAUUGAGCAUCA

What follows are binders tested against T1, UNK ZnF1-3 (assay: nsRBNS (natural sequence RNA bind-n-seq); RBNS binding buffer (assumed for nsRBNS): 25 mM Tris pH 7.5, 150 mM KCl, 3 mM MgCl2, 0.01% Triton X-100, 500 ug/ml BSA, 20 U/ml SUPERase-In, 4 C; UNK is unkempt and MSI1 is Musashi-1; names of the RNAs are library labels; protein concentration not given here; high values mean tight binding).

Binder | binding signal
B1 | 0.53 enrichment R
B2 | 0.908 enrichment R
B3 | 0.836 enrichment R
B4 | 1.24 enrichment R
B5 | 0.736 enrichment R
B6 | 0.897 enrichment R
B7 | 0.852 enrichment R
B8 | 1.13 enrichment R
B9 | 0.824 enrichment R
B10 | 5.01 enrichment R
B11 | 3.96 enrichment R
B12 | 1.49 enrichment R
B13 | 2.03 enrichment R
B14 | 2.2 enrichment R
B15 | 3.16 enrichment R
B16 | 0.809 enrichment R
B17 | 5.1 enrichment R
B18 | 4.72 enrichment R
